# In ChEMBL document CHEMBL1961873, “Compounds: GSK PKIS; Assays: Nanosyn kinase panel” (2012):
# What was measured:
# [1] = biological target: T1, Serine/threonine-protein kinase TBK1 (Homo sapiens) (UniProt Q9UHD2); conditions: at 1 µM;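 further: values are mean inhibition of TBK1, screened as part of the GSK published kinase inhibitor set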
# T1 sequence (whole entry): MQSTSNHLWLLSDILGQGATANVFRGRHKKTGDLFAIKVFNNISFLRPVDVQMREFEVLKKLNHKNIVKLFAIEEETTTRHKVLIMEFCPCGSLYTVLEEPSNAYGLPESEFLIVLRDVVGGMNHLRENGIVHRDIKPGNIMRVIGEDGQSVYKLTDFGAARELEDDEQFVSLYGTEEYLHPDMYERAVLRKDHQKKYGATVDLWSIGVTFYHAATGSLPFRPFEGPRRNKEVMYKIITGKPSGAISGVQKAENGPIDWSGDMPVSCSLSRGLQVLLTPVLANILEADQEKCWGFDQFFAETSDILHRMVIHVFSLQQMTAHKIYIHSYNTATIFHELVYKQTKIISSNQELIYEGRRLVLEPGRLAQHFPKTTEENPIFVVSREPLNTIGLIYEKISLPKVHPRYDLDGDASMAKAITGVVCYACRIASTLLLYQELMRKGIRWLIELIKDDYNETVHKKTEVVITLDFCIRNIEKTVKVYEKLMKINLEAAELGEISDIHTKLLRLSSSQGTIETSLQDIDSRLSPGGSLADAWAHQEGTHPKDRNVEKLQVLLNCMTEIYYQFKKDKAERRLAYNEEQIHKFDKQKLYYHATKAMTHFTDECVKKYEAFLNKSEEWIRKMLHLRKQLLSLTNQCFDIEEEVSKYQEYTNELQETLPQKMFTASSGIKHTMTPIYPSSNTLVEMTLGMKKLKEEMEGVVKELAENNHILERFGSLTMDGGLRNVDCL
# [2] = biological target: T2, Testis-specific serine/threonine-protein kinase 1 (Homo sapiens) (UniProt Q9BXA7); conditions: at 0.1 µM
# T2 sequence (whole entry): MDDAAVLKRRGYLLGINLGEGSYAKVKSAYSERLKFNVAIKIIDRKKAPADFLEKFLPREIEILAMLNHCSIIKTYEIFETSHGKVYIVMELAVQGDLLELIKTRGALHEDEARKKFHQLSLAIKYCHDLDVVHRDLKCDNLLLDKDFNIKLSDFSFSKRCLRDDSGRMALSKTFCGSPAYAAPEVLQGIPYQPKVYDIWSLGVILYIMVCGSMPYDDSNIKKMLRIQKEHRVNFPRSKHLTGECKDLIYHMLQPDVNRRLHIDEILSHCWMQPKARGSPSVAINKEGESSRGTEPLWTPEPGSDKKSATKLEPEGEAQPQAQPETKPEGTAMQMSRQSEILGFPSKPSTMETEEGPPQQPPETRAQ
# [3] = biological target: T2, Testis-specific serine/threonine-protein kinase 1 (Homo sapiens); conditions: at 1 µM
# [4] = biological target: T3, Testis-specific serine/threonine-protein kinase 2 (Homo sapiens) (UniProt Q96PF2); conditions: at 0.1 µM
# T3 sequence (whole entry): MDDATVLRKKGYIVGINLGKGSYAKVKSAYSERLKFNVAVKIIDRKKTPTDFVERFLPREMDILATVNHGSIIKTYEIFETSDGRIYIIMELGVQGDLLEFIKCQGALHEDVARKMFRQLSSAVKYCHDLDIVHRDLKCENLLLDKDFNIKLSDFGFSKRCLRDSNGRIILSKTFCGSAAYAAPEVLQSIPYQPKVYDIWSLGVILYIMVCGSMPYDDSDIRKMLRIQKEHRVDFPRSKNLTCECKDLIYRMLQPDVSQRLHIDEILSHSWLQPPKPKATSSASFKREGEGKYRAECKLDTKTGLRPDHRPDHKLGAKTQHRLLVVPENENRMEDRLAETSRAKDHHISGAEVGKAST
# [5] = biological target: T3, Testis-specific serine/threonine-protein kinase 2 (Homo sapiens); conditions: at 1 µM
# [6] = biological target: Casein kinase I isoform alpha (Homo sapiens) (UniProt P48729); conditions: at 0.1 µM
# [7] = biological target: Casein kinase I isoform alpha (Homo sapiens) (UniProt P48729); conditions: at 1 µM
# [8] = biological target: Casein kinase I isoform gamma-1 (Homo sapiens) (UniProt Q9HCP0); conditions: at 0.1 µM
# [9] = biological target: Casein kinase I isoform gamma-1 (Homo sapiens) (UniProt Q9HCP0); conditions: at 1 µM
# [10] = biological target: Casein kinase I isoform gamma-2 (Homo sapiens) (UniProt P78368); conditions: at 0.1 µM
# [11] = biological target: Casein kinase I isoform gamma-2 (Homo sapiens) (UniProt P78368); conditions: at 1 µM
# [12] = biological target: Casein kinase I isoform gamma-3 (Homo sapiens) (UniProt Q9Y6M4); conditions: at 0.1 µM
# [13] = biological target: Casein kinase I isoform gamma-3 (Homo sapiens) (UniProt Q9Y6M4); conditions: at 1 µM
# [14] = biological target: Cyclin-dependent kinase 1 (Homo sapiens) (UniProt P06493); conditions: at 0.1 µM
# [15] = biological target: Cyclin-dependent kinase 1 (Homo sapiens) (UniProt P06493); conditions: at 1 µM
# [16] = biological target: Cyclin-dependent kinase 2 (Homo sapiens) (UniProt P24941); conditions: at 0.1 µM
# [17] = biological target: Cyclin-dependent kinase 2 (Homo sapiens) (UniProt P24941); conditions: at 1 µM
# [18] = biological target: Cyclin-dependent kinase 2 (Homo sapiens) (UniProt P24941); conditions: at 0.1 µM; remark: listed apart in the source
# [19] = biological target: Cyclin-dependent kinase 2 (Homo sapiens) (UniProt P24941); conditions: at 1 µM; remark: listed apart in the source
# [20] = biological target: CDK3/Cyclin E (Homo sapiens) (UniProt P24864+Q00526); conditions: at 0.1 µM;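 further: reported percentages are mean inhibition values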
# CDK3/Cyclin E (Homo sapiens), sequence (P24864 whole entry, looked up): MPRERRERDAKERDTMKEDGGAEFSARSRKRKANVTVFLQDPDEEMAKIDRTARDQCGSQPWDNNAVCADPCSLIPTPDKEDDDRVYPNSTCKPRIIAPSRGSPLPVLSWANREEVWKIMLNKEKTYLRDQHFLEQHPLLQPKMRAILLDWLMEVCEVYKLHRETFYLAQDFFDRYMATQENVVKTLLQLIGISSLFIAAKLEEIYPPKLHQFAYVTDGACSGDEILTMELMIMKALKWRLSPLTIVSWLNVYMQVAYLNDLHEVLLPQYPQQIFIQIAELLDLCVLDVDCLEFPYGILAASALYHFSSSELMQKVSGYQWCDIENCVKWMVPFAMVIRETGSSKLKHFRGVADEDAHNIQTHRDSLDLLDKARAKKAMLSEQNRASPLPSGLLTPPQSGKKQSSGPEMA
# CDK3/Cyclin E (Homo sapiens), sequence (Q00526 whole entry, looked up): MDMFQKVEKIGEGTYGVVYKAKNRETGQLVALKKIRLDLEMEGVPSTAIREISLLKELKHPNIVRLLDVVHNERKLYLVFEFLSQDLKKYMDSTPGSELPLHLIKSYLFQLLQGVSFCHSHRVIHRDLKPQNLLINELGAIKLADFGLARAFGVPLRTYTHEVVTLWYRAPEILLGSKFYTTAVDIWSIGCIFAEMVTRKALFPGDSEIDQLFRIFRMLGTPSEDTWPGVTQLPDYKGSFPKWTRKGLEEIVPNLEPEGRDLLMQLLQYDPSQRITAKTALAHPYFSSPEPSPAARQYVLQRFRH
# Casein kinase I isoform gamma-1 (Homo sapiens), sequence (Q9HCP0 whole entry, looked up, canonical isoform): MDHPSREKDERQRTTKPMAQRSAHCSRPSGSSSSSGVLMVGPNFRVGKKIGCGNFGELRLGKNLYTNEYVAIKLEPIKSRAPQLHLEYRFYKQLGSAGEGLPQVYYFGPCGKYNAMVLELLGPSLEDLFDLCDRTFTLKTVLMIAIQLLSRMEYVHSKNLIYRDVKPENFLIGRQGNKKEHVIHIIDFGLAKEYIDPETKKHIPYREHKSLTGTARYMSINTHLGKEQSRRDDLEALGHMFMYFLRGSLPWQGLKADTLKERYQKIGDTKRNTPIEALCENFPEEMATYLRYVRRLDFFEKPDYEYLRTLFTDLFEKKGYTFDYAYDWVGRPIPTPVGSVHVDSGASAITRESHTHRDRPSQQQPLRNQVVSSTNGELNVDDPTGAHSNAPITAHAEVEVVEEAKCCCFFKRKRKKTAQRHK
# Cyclin-dependent kinase 1 (Homo sapiens), sequence (P06493 whole entry, looked up): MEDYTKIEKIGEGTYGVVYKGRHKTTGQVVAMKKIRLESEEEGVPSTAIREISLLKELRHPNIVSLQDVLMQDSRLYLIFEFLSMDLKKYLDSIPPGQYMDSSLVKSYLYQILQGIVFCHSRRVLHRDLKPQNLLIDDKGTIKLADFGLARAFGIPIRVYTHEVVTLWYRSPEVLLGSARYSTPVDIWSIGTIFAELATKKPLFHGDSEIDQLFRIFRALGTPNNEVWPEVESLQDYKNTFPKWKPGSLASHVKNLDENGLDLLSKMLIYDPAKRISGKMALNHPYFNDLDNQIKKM
# Casein kinase I isoform alpha (Homo sapiens), sequence (P48729 2-337 limits assumed): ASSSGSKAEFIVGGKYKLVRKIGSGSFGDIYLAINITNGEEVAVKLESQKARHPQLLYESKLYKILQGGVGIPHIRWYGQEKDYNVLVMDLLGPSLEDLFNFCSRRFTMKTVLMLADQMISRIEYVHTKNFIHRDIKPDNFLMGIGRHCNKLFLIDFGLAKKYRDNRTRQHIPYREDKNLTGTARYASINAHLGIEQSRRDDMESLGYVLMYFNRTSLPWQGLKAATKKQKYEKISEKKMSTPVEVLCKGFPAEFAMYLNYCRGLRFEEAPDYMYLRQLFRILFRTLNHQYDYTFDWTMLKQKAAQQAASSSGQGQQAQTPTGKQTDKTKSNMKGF
# Casein kinase I isoform gamma-2 (Homo sapiens), sequence (P78368 whole entry, looked up, canonical isoform): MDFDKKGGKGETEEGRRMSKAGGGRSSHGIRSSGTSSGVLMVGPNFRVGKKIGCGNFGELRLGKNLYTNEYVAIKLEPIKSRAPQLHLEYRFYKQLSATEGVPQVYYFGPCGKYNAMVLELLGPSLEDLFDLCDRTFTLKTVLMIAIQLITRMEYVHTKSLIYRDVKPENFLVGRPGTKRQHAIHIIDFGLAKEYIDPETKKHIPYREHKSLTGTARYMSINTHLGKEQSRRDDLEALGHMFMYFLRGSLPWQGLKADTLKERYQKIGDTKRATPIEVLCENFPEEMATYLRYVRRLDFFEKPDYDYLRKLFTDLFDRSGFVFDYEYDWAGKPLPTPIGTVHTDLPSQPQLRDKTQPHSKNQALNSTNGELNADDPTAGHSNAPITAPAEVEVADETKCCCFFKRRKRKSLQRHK
# Casein kinase I isoform gamma-3 (Homo sapiens), sequence (Q9Y6M4 whole entry, looked up, canonical isoform): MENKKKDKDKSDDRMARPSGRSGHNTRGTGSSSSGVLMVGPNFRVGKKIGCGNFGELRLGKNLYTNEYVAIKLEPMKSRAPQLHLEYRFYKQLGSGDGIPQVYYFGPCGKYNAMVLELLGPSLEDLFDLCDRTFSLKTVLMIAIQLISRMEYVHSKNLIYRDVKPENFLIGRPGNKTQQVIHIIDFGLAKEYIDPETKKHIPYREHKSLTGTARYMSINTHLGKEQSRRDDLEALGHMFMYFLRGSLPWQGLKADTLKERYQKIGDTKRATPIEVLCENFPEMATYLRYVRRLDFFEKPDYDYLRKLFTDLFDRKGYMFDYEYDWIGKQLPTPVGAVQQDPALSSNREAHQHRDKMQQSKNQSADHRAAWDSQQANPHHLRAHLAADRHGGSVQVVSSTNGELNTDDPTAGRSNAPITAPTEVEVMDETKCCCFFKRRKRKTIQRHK
Compound,inhibition [1],inhibition [2],inhibition [3],inhibition [4],inhibition [5],inhibition [6],inhibition [7],inhibition [8],inhibition [9],inhibition [10],inhibition [11],inhibition [12],inhibition [13],inhibition [14],inhibition [15],inhibition [16],inhibition [17],inhibition [18],inhibition [19],inhibition [20]
Cc1ccc2c(-c3ccnc(Nc4cccc(C(F)(F)F)c4)n3)c(-c3ccccc3)nn2n1,4.86%,3.88%,4.11%,1.4%,2.15%,15.3%,59.2%,5%,14%,3.82%,12%,4.25%,24.8%,3.78%,3.79%,4.09%,3.14%,2.95%,7.4%,-1.21%
c1ccc(Nc2ncc(-c3ccccc3)o2)cc1,5.74%,5.73%,6.03%,2.44%,3.66%,4.02%,7.73%,3.94%,5.22%,3.32%,5.31%,4.05%,4.99%,2.77%,4.54%,3.79%,10.5%,3.46%,12.3%,0.23%
NC(=O)c1cccc(Nc2nccc(Nc3cccc(F)c3)n2)c1,6.93%,-0.18%,0.75%,0.59%,-0.96%,-0.75%,1.32%,0.88%,1.67%,0.97%,1.73%,0.99%,0.09%,1.24%,3.33%,2.07%,4.6%,0.92%,5.16%,0.62%
CCS(=O)(=O)c1ccc(OC)c(Nc2nccc(N(C)c3ccc4c(C)n[nH]c4c3)n2)c1,4.2%,4.59%,5.05%,1.98%,1.88%,2.29%,1.04%,4.4%,4.99%,3.88%,4.44%,3.36%,3.45%,0.39%,1.28%,1.59%,3.06%,2.45%,3.56%,0.61%
COc1cccc(-n2ncc3c(N/N=C/c4ccc(C)cc4)ncnc32)c1,5.4%,5.91%,15.2%,2.36%,3.89%,3%,8.69%,6.44%,11.2%,6.88%,12%,6.01%,8.48%,4.4%,8.17%,5.82%,11%,2.46%,7.81%,-3.32%
COc1ccc2ncnc(Nc3ccc(OCc4ccccc4)cc3)c2c1,1.27%,1.95%,3.16%,0.6%,2.34%,6.26%,8.76%,1.48%,2.76%,1.66%,2.03%,-0.66%,1.41%,0.67%,1.75%,1.36%,-4.84%,0.4%,1.13%,1.69%
Cc1cc(Cl)cc2c1NC(=O)C2=NNc1ccc(S(N)(=O)=O)cc1,1.59%,4.21%,4.86%,2.71%,5.17%,1.05%,0.59%,1.63%,1.59%,1.66%,1.54%,-0.43%,0.95%,1.08%,1.91%,1.27%,2.22%,1.42%,4.71%,3.25%
Cc1ccc(C(=O)NC2CC2)cc1-c1ccc2[nH]ncc2c1,-1.07%,-1.33%,-2.04%,-2.24%,-1.65%,-6.12%,-2.96%,-3.43%,-2.76%,-2.87%,-3.39%,-2.17%,-1.12%,0.88%,2.1%,0.12%,4.69%,-1.68%,0.18%,-2.07%
COc1cccc(-n2ncc3c(N/N=C/c4ccc(S(C)(=O)=O)cc4)ncnc32)c1,7.99%,1.1%,-0.61%,0.93%,0.31%,2.28%,5.91%,-2.52%,-0.99%,-2.87%,-0.73%,-4.22%,-2.43%,26.2%,64%,32.1%,68%,7.18%,41.6%,4.38%
COc1cc2ncn(-c3cc(OCc4ccccc4S(C)(=O)=O)c(C#N)s3)c2cc1OC,83%,22.1%,69.2%,0.6%,4.54%,3.32%,3.58%,3.26%,4.23%,2.02%,3.78%,2.68%,2.61%,1.59%,6.07%,2.46%,5.28%,4.39%,5.94%,0.41%
COC(=O)c1cncc(/C=C/c2c(C)cc(O)cc2C)c1,3.98%,2.95%,5.68%,0.9%,0.8%,1.49%,4.06%,3.02%,4.65%,2.68%,3.31%,2.67%,3.39%,0.78%,3.13%,2.61%,4.42%,3.33%,5.75%,1.45%
CN(c1ccc(NC(=O)Nc2ccc(OC(F)(F)F)cc2)cc1)c1ccnc(Nc2cccc(S(N)(=O)=O)c2)n1,9.01%,1.37%,2.44%,1.3%,1.3%,2.69%,-0.75%,2.75%,3.06%,2.32%,2.66%,1.74%,2.37%,-0.1%,5.09%,0.55%,14.4%,1.2%,7.47%,-0.62%
Nc1nccc(-c2c(-c3ccc(F)cc3)nn3cc(C(F)(F)F)ccc23)n1,-0.2%,0.37%,1.13%,0.32%,-0.24%,0.88%,10.8%,0.74%,2.65%,0.3%,1.13%,0.79%,1.7%,1.22%,0.47%,-0.36%,-2.27%,-0.77%,0.2%,-0.58%
